Assay results reported in PubChem BioAssay (NCI).
Compounds without any hit were thinned out: in the full panel of roughly 79,000, 15% have a hit. The source made the active and inactive calls. Rule as the data show it: active = growth inhibition above about 70%; inactive = the rest.

How the values were obtained:
[1] = NCI Yeast Anticancer Drug Screen. Data for the wt1 strain (AID 149);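 also: 0% = growth of vehicle-treated wt1 cultures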; details: S. cerevisiae wt1 strain (SPY 50644) growth inhibition, stronger effect = higher value
Method in brief: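 Using yeast strain wt1, compound-induced growth inhibition was determined against vehicle-treated cultures.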

[2] = NCI Yeast Anticancer Drug Screen. Data for the rad50EPP+ strain (AID 151);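 also: 0% = growth of vehicle-treated control cultures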; details: S. cerevisiae rad50 mutant strain, stronger effect = higher value
Method in brief: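 One strain with a rad50 alteration (rad50EPP+) was compound-treated, its growth then compared to that of vehicle controls.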

[3] = NCI Yeast Anticancer Drug Screen. Data for the mgt1 strain (AID 153); details: S. cerevisiae mgt1 mutant growth inhibition, stronger effect = higher value
Method in brief: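 After exposure of the mgt1 yeast mutant to compound, growth was measured and reported as inhibition compared with vehicle controls.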

[4] = NCI Yeast Anticancer Drug Screen. Data for the rad50 strain (AID 155);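 also: 0% = growth of vehicle-only cultures of the same strain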; details: S. cerevisiae rad50 strain growth inhibition, stronger effect = higher value
Method in brief: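 Relative growth inhibition (compound vs vehicle) was measured in yeast with a defined repair-gene alteration.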

[5] = NCI Yeast Anticancer Drug Screen. Data for the mec2-1 strain (AID 157); details: S. cerevisiae mec2-1 strain, stronger effect = higher value
Method in brief: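 Test agents were screened against the mec2-1 yeast strain, with defined DNA repair or cell cycle alteration. Growth was scored as inhibition against vehicle-only controls.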

[6] = NCI Yeast Anticancer Drug Screen. Data for the rad14 strain (AID 159);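 also: 0% = growth of vehicle-treated control cultures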; details: S. cerevisiae rad14 strain growth inhibition, stronger effect = higher value
Method in brief: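 Screen for anticancer potential: a yeast strain altered in DNA damage repair is grown with compound, and reduced growth is quantified against vehicle controls.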

[7] = NCI Yeast Anticancer Drug Screen. Data for the sgs1 mgt1 strain (AID 161);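 also: 0% = growth of cultures given vehicle only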; details: S. cerevisiae sgs1 mgt1 strain, stronger effect = higher value
Method in brief: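 Inhibition of yeast growth, normalised to vehicle-treated controls, is reported for a strain bearing genetic alterations in DNA damage repair.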

[8] = NCI Yeast Anticancer Drug Screen. Data for the CLN2oe strain (AID 163);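 also: 0% = growth of vehicle-only control cultures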; details: S. cerevisiae CLN2oe strain, stronger effect = higher value
Method in brief: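 Here, growth inhibition in a cell-cycle-altered yeast strain after compound exposure was quantified against vehicle control growth.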

[9] = NCI Yeast Anticancer Drug Screen. Data for the cln2 rad14 strain (AID 165);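 also: 0% = growth equal to vehicle treated cultures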; details: S. cerevisiae cln2 rad14 strain, stronger effect = higher value
Method in brief: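 Growth of compound-exposed yeast (cln2 rad14 genotype) measured and expressed as inhibition relative to vehicle.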

[10] = NCI Yeast Anticancer Drug Screen. Data for the bub3 strain (AID 167); details: S. cerevisiae bub3 mutant strain, stronger effect = higher value
Method in brief: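 Screening used yeast with an engineered genetic alteration affecting cell cycle control. Compound-exposed cultures were compared with vehicle cultures, and reduced growth was taken as inhibition.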

[11] = NCI Yeast Anticancer Drug Screen. Data for the mlh1 strain (AID 171);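 also: 0% = growth of vehicle-treated control cultures of the same strain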; details: S. cerevisiae mlh1 strain growth inhibition, stronger effect = higher value
Method in brief: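 Here the genetically defined yeast mutant is grown with each compound, and the extent to which its growth falls below that of vehicle-exposed cells is reported.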

[12] = NCI Yeast Anticancer Drug Screen. Data for the sgs1 strain (AID 173);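 also: 0% = growth of vehicle-only control cultures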; details: S. cerevisiae sgs1 mutant, stronger effect = higher value
Method in brief: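 Relative growth inhibition, referenced to vehicle, was determined in a yeast strain with a defined alteration affecting DNA damage repair or cell cycle control after compound exposure.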

[13] = NCI Yeast Anticancer Drug Screen. Data for the mlh1 rad18 strain (AID 175); details: S. cerevisiae mlh1 rad18 strain growth inhibition, stronger effect = higher value
Method in brief: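 In this whole-cell yeast screen, a strain with altered DNA damage repair is challenged with compound, and its growth is measured against matched vehicle-treated controls.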

[14] = NCI Yeast Anticancer Drug Screen. Data for the rad18 strain (AID 177); details: S. cerevisiae rad18 mutant growth inhibition, stronger effect = higher value
Method in brief: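 Screen uses a yeast strain with a defined lesion in DNA damage repair; compound effect is read as loss of growth compared to untreated vehicle cultures.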

[15] = NCI Yeast Anticancer Drug Screen. Data for the wt2 strain (AID 169);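 also: 0% = growth of vehicle-treated yeast cultures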; details: S. cerevisiae wt2 strain growth inhibition, stronger effect = higher value
Method in brief: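 Genetically defined yeast strains from a DNA-repair/cell-cycle panel were used. Compound-exposed yeast growth was measured, and the inhibition was calculated relative to vehicle treatment.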

[16] = at 5.0 µM (retest, dose inferred, filed as 0.5)
[17] = at 50.0 µM (retest, dose inferred, filed as 5.0)

Measured: growth inhibition

c1ccc2c(c1)sc1cc3ccncc3cc12
active: [1]; at 100.0 µM 94% | [2]; at 33.0 µM 94% | [2]; at 100.0 µM 99% | [3]; at 100.0 µM 94% | [4]; [16] 93% | [4]; at 33.0 µM 89% | [4]; [17] 94% | [4]; at 50.0 µM 97.7% | [4]; at 100.0 µM 98% | [5]; [17] 96% | [5]; at 50.0 µM 98.2% | [5]; at 100.0 µM 89% | [6]; at 100.0 µM 97% | [7]; [17] 93% | [7]; at 50.0 µM 98.1% | [8]; at 100.0 µM 91% | [9]; [17] 96% | [9]; at 50.0 µM 96.2% | [10]; [17] 95% | [10]; at 50.0 µM 97.3% | [10]; at 100.0 µM 94% | [11]; at 100.0 µM 95% | [12]; at 100.0 µM 97% | [13]; [17] 94% | [13]; at 50.0 µM 97.4% | [14]; at 100.0 µM 97%
inactive: [1]; at 1.2 µM -7% | [1]; at 3.7 µM -4% | [1]; at 11.0 µM -9% | [1]; at 33.0 µM 17% | [2]; at 1.2 µM 7% | [2]; at 3.7 µM 21% | [2]; at 11.0 µM 63% | [3]; at 1.2 µM -2% | [3]; at 3.7 µM -3% | [3]; at 11.0 µM -2% | [3]; at 33.0 µM 11% | [4]; at 1.2 µM -6% | [4]; at 3.7 µM 7% | [4]; at 11.0 µM 29% | [5]; at 1.2 µM 1% | [5]; at 3.7 µM -1% | [5]; [16] 15% | [5]; at 11.0 µM 11% | [5]; at 33.0 µM 8% | [6]; at 1.2 µM 2% | [6]; at 3.7 µM 7% | [6]; at 11.0 µM 16% | [6]; at 33.0 µM 36% | [7]; [16] 12% | [8]; at 1.2 µM -2% | [8]; at 3.7 µM 0% | [8]; at 11.0 µM 7% | [8]; at 33.0 µM 26% | [9]; [16] 16% | [10]; at 1.2 µM -12% | [10]; at 3.7 µM -7% | [10]; [16] -4% | [10]; at 11.0 µM 0% | [10]; at 33.0 µM 19% | [11]; at 1.2 µM 6% | [11]; at 3.7 µM -6% | [11]; at 11.0 µM -1% | [11]; at 33.0 µM 19% | [12]; at 1.2 µM -2% | [12]; at 3.7 µM -7% | [12]; at 11.0 µM -7% | [12]; at 33.0 µM 34% | [13]; [16] 8% | [14]; at 1.2 µM -3% | [14]; at 3.7 µM -1% | [14]; at 11.0 µM 5% | [14]; at 33.0 µM 22%

Cc1nn(-c2cc(Cl)ccc2[N+](=O)[O-])c(C)c1Cl
inactive: [1]; at 1.2 µM -1% | [1]; at 3.7 µM -1% | [1]; at 11.0 µM 1% | [1]; at 33.0 µM -1% | [1]; at 100.0 µM 2% | [2]; at 1.2 µM 4% | [2]; at 3.7 µM 8% | [2]; at 11.0 µM 14% | [2]; at 33.0 µM 19% | [2]; at 100.0 µM 10% | [3]; at 1.2 µM -2% | [3]; at 3.7 µM -2% | [3]; at 11.0 µM 4% | [3]; at 33.0 µM -8% | [3]; at 100.0 µM 7% | [4]; at 1.2 µM 0% | [4]; at 3.7 µM 1% | [4]; [16] -20% | [4]; at 11.0 µM -16% | [4]; at 33.0 µM 2% | [4]; [17] -9% | [4]; at 50.0 µM 50% | [4]; at 100.0 µM 2% | [5]; at 1.2 µM 7% | [5]; at 3.7 µM 0% | [5]; [16] -7% | [5]; at 11.0 µM 3% | [5]; at 33.0 µM 2% | [5]; [17] -18% | [5]; at 50.0 µM 54.1% | [5]; at 100.0 µM 4% | [6]; at 1.2 µM -1% | [6]; at 3.7 µM 0% | [6]; at 11.0 µM 4% | [6]; at 33.0 µM 2% | [6]; at 100.0 µM 3% | [7]; [16] -15% | [7]; [17] -10% | [7]; at 50.0 µM 43.6% | [8]; at 1.2 µM 1% | [8]; at 3.7 µM 2% | [8]; at 11.0 µM -2% | [8]; at 33.0 µM 4% | [8]; at 100.0 µM 5% | [9]; [16] 39% | [9]; [17] 4% | [9]; at 50.0 µM 26.1% | [10]; at 1.2 µM 1% | [10]; at 3.7 µM 7% | [10]; [16] -6% | [10]; at 11.0 µM 20% | [10]; at 33.0 µM 24% | [10]; [17] -6% | [10]; at 50.0 µM 64.2% | [10]; at 100.0 µM 16% | [15]; at 1.2 µM 0% | [15]; at 3.7 µM -1% | [15]; at 11.0 µM -1% | [15]; at 33.0 µM -1% | [15]; at 100.0 µM 0% | [11]; at 1.2 µM 0% | [11]; at 3.7 µM 2% | [11]; at 11.0 µM 3% | [11]; at 33.0 µM 1% | [11]; at 100.0 µM 3% | [12]; at 1.2 µM -1% | [12]; at 3.7 µM -2% | [12]; at 11.0 µM -1% | [12]; at 33.0 µM -1% | [12]; at 100.0 µM 2% | [13]; [16] -3% | [13]; [17] -9% | [13]; at 50.0 µM 15.2% | [14]; at 1.2 µM 2% | [14]; at 3.7 µM 2% | [14]; at 11.0 µM 2% | [14]; at 33.0 µM -14% | [14]; at 100.0 µM 1%
